Source: PubChem BioAssay AID1159580 (chemical genetic matrix, 2015)
Values joined by “and” are separate entries in the source; they are usually repeats but may differ in a detail not shown here. Identical values can stand only once. The campaign covered roughly 5,500 compounds. About 2,000 (36%) were called active. About 18% were inconclusive and are not listed. No stated cut-off is given here; in the data, active means normalized growth mostly below about 0.91 (no sharp cut-off); inconclusive means no clear call, values can overlap the other calls; inactive means mostly above about 0.92. Some of the results follow.

Assay: chemical genetic growth profiling, strain panel (AID 1159580);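 further: tested at 20 µM; growth read once vehicle control cultures reached saturation at 30 °C; 1 = growth at the plate median or of vehicle wells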
Settings: growth OD

Measured: normalized growth

CC1COc2c(N3CCN(C)CC3)c(F)cc3c(=O)c(C(=O)O)cn1c23 (stereo not drawn)
inactive: S. cerevisiae deletion strains, locus YJR066W, strain TOR1, stronger effect = lower value 0.948 | S. cerevisiae deletion strains, locus YKL009W, strain mrt4, stronger effect = lower value 1.03 | S. cerevisiae deletion strains, locus YKL068W, stronger effect = lower value 1.02 | S. cerevisiae deletion strains, locus YKL085W, strain MDH1 (second series), stronger effect = lower value 1 | S. cerevisiae deletion strains, locus YKL085W, strain MDH1, stronger effect = lower value 1 | S. cerevisiae deletion strains, locus YKL160W, strain elf1, stronger effect = lower value 0.971 | S. cerevisiae deletion strains, locus YKL190W, strain CNB1, stronger effect = lower value 1.01 | S. cerevisiae deletion strains, locus YKR001C, strain vps1, stronger effect = lower value 1.03 | S. cerevisiae deletion strains, locus YKR026C, strain gcn3, stronger effect = lower value 0.988 | S. cerevisiae deletion strains, locus YKR091W, strain srl3, stronger effect = lower value 0.984 | S. cerevisiae deletion strains, locus YLL001W, strain dnm1, stronger effect = lower value 0.958 | S. cerevisiae deletion strains, locus YLL026W, stronger effect = lower value 0.998 | S. cerevisiae deletion strains, locus YLL041C, strain sdh2, stronger effect = lower value 0.987 | S. cerevisiae deletion strains, locus YLR027C, strain aat2, stronger effect = lower value 0.997 | S. cerevisiae deletion strains, locus YLR039C, strain RIC1, stronger effect = lower value 1.03 | S. cerevisiae deletion strains, locus YLR058C, strain SHM2, stronger effect = lower value 1.01 | S. cerevisiae deletion strains, locus YLR102C, strain apc9, stronger effect = lower value 1.02 | S. cerevisiae deletion strains, locus YLR113W, strain HOG1, stronger effect = lower value 0.942 | S. cerevisiae deletion strains, locus YLR221C, strain rsa3, stronger effect = lower value 0.979 | S. cerevisiae deletion strains, locus YLR258W, strain gsy2, stronger effect = lower value 0.994 | S. cerevisiae deletion strains, locus YLR262C, strain YPT6 (second series), stronger effect = lower value 0.966 | S. cerevisiae deletion strains, locus YLR262C, strain YPT6, stronger effect = lower value 1.07 | S. cerevisiae deletion strains, locus YLR268W, strain sec22, stronger effect = lower value 1.01 | S. cerevisiae deletion strains, locus YLR320W, strain mms22, stronger effect = lower value 0.961 | S. cerevisiae deletion strains, locus YLR330W, strain CHS5, stronger effect = lower value 1.01 | S. cerevisiae deletion strains, locus YLR342W, strain FKS1 (second series), stronger effect = lower value 1 | S. cerevisiae deletion strains, locus YLR342W, strain FKS1, stronger effect = lower value 0.976 | S. cerevisiae deletion strains, locus YLR357W, strain rsc2, stronger effect = lower value 0.967 | S. cerevisiae deletion strains, locus YLR370C, strain arc18, stronger effect = lower value 0.98 | S. cerevisiae deletion strains, locus YLR371W, strain rom2, stronger effect = lower value 1.02 | S. cerevisiae deletion strains, locus YLR384C, strain iki3, stronger effect = lower value 0.965 | S. cerevisiae deletion strains, locus YLR418C, strain cdc73, stronger effect = lower value 1.02 | S. cerevisiae deletion strains, locus YML016C, strain PPZ1, stronger effect = lower value 1 | S. cerevisiae deletion strains, locus YML032C, strain rad52, stronger effect = lower value 1.01 | S. cerevisiae deletion strains, locus YML120C, strain ndi1, stronger effect = lower value 0.984 | S. cerevisiae deletion strains, locus YML124C, strain tub3, stronger effect = lower value 1.01 | S. cerevisiae deletion strains, locus YMR058W, strain fet3, stronger effect = lower value 0.985 | S. cerevisiae deletion strains, locus YMR078C, strain ctf18, stronger effect = lower value 1.01 | S. cerevisiae deletion strains, locus YMR125W, strain sto1, stronger effect = lower value 0.981 | S. cerevisiae deletion strains, locus YMR129W, stronger effect = lower value 0.99 | S. cerevisiae deletion strains, locus YMR205C, strain PFK2, stronger effect = lower value 0.959 | S. cerevisiae deletion strains, locus YMR223W, strain ubp8, stronger effect = lower value 1.02 | S. cerevisiae deletion strains, locus YMR231W, strain pep5, stronger effect = lower value 0.981 | S. cerevisiae deletion strains, locus YMR307W, strain GAS1, stronger effect = lower value 1.09 | S. cerevisiae deletion strains, locus YNL067W, strain RPL9B, stronger effect = lower value 1 | S. cerevisiae deletion strains, locus YNL071W, strain lat1, stronger effect = lower value 0.987 | S. cerevisiae deletion strains, locus YNL128W, strain TEP1, stronger effect = lower value 1.03 | S. cerevisiae deletion strains, locus YNL153C, strain GIM3, stronger effect = lower value 1.05 | S. cerevisiae deletion strains, locus YNL183C, strain NPR1, stronger effect = lower value 0.928 | S. cerevisiae deletion strains, locus YNL197C, strain WHI3, stronger effect = lower value 1.01 | S. cerevisiae deletion strains, locus YNL209W, strain ssb2, stronger effect = lower value 0.988 | S. cerevisiae deletion strains, locus YNL224C, strain SQS1, stronger effect = lower value 1.01 | S. cerevisiae deletion strains, locus YNL233W, strain BNI4, stronger effect = lower value 1 | S. cerevisiae deletion strains, locus YNL248C, strain rpa49, stronger effect = lower value 0.982 | S. cerevisiae deletion strains, locus YNL250W, strain rad50, stronger effect = lower value 1.01 | S. cerevisiae deletion strains, locus YNL271C, strain bni1, stronger effect = lower value 1.02 | S. cerevisiae deletion strains, locus YNL298W, strain CLA4, stronger effect = lower value 1.02 | S. cerevisiae deletion strains, locus YNL307C, strain MCK1, stronger effect = lower value 1.02 | S. cerevisiae deletion strains, locus YNL322C, strain KRE1 (second series), stronger effect = lower value 0.978 | S. cerevisiae deletion strains, locus YNL322C, strain KRE1, stronger effect = lower value 0.995 | S. cerevisiae deletion strains, locus YNR049C, strain mso1, stronger effect = lower value 0.986 | S. cerevisiae deletion strains, locus YNR052C, strain pop2, stronger effect = lower value 1.03 | S. cerevisiae deletion strains, locus YOL006C, strain TOP1, stronger effect = lower value 1.02 | S. cerevisiae deletion strains, locus YOL012C, strain htz1 1.78 | S. cerevisiae deletion strains, locus YOL147C, strain pex11, stronger effect = lower value 1.01 | S. cerevisiae deletion strains, locus YOR001W, strain rrp6, stronger effect = lower value 1.01 | S. cerevisiae deletion strains, locus YOR061W, strain CKA2, stronger effect = lower value 1.01 | S. cerevisiae deletion strains, locus YOR069W, strain VPS5, stronger effect = lower value 1 | S. cerevisiae deletion strains, locus YOR070C, strain gyp1, stronger effect = lower value 0.994 | S. cerevisiae deletion strains, locus YOR080W, strain dia2, stronger effect = lower value 0.984 | S. cerevisiae deletion strains, locus YOR083W, strain WHI5 (second series), stronger effect = lower value 1.02 | S. cerevisiae deletion strains, locus YOR083W, strain WHI5, stronger effect = lower value 0.953 | S. cerevisiae deletion strains, locus YOR106W, strain vam3, stronger effect = lower value 0.971 | S. cerevisiae deletion strains, locus YOR136W, strain idh2, stronger effect = lower value 1.01 | S. cerevisiae deletion strains, locus YOR144C, strain elg1, stronger effect = lower value 1.01 | S. cerevisiae deletion strains, locus YOR184W, strain ser1, stronger effect = lower value 1.02 | S. cerevisiae deletion strains, locus YOR231W, strain MKK1, stronger effect = lower value 0.972 | S. cerevisiae deletion strains, locus YOR265W, strain rbl2, stronger effect = lower value 0.989 | S. cerevisiae deletion strains, locus YOR270C, strain vph1, stronger effect = lower value 0.965 | S. cerevisiae deletion strains, locus YOR290C, strain snf2, stronger effect = lower value 0.985 | S. cerevisiae deletion strains, locus YOR316C, strain cot1, stronger effect = lower value 1.01 | S. cerevisiae deletion strains, locus YPL051W, strain arl3, stronger effect = lower value 0.98 | S. cerevisiae deletion strains, locus YPL055C, strain LGE1, stronger effect = lower value 1.03 and 1.01 | S. cerevisiae deletion strains, locus YPL078C, strain atp4, stronger effect = lower value 0.966 | S. cerevisiae deletion strains, locus YPL106C, strain sse1, stronger effect = lower value 0.965 | S. cerevisiae deletion strains, locus YPL240C, strain hsp82, stronger effect = lower value 0.999 | S. cerevisiae deletion strains, locus YPL256C, strain CLN2, stronger effect = lower value 1 | S. cerevisiae deletion strains, locus YPR119W, strain clb2, stronger effect = lower value 1.01 | S. cerevisiae deletion strains, locus YPR141C, strain kar3, stronger effect = lower value 1.01 | S. cerevisiae deletion strains, locus YPR163C, strain tif3, stronger effect = lower value 1.01 | S. cerevisiae deletion strains, locus YPR167C, strain met16, stronger effect = lower value 1.01 | S. cerevisiae deletion strains, strain wtn01, stronger effect = lower value 1.01 | S. cerevisiae strains, strain wild type, stronger effect = lower value 1.01
